Screening results deposited in PubChem by University of Kansas High Throughput Screening Laboratory.
Pf apPOL inh: Pf-apPOL DNA polymerase inhibition | Recombinant Pf-apPOL, molecular beacon fluorescence, 1.5 h | inhibition, % at 10 µM | 210,000 compounds, 0.25% hits
mHTT CaM bind: inhibitors of human mutant huntingtin-calmodulin interaction; AlphaScreen His-mHTT/GST-CaM binding, luminescence; inhibition, % at 15 µM; 190,000 compounds, 3.6% hits;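 further: 0% = both proteins with DMSO and 100% = one protein alone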
An asterisk follows results filed as active; / = not tested or not shown. Rows were chosen to be rich in hits. Some 3.5% of all compounds tested hit in one or more screens of this group. No stated cut-off is given here; in the data, active means inhibition above about 50%; inactive means the rest.

SMILES	Pf apPOL inh	mHTT CaM bind
Cc1ccc(C(=O)N2CCc3cn(C)c4cccc(c34)C2)cc1C	-3	79*
Cc1ccc(S(=O)(=O)N=C2C=CC(=O)C=C2)cc1	-5	46
CNC(=O)N1CCCC(c2cccc(C(=O)NCc3ccc(F)cc3)c2)C1 (stereo not drawn)	1	-2
Oc1ccc(Br)c(C(Nc2ccccn2)c2ccc3cccnc3c2O)c1 (stereo not drawn)	-4	100*
CCOC(CNC(=O)c1sc2ncn(Cc3cccc(F)c3)c(=O)c2c1C)OCC	2	1
c1nc(NCCN2CCOCC2)c2sc3nc(N4CCOCC4)c4c(c3c2n1)CCCC4	0	55*
Cc1ccccc1C(=O)N1CCCC(c2ccnc(-c3ccccc3)n2)C1 (stereo not drawn)	-3	-2
COCCn1cc2c3c(cccc31)CN(C(=O)c1cccc(C(F)(F)F)c1)CC2	-5	70*
COc1ccc(CCNC(=O)c2ccc(C)cc2Cl)cc1OC	-10	0
Cc1ccc2[nH]cc(CCNC(=O)CC3CCN(C(=O)c4ccccc4Cl)CC3)c2c1	1	79*
Cc1ccc(C(=O)N2CCC(CC(=O)NCCC(C)N3CCCC3)CC2)cc1 (stereo not drawn)	-6	9
O=C(c1ccc(F)cc1F)N1CCC(n2nc(-c3ccsc3)ccc2=O)CC1	-5	100*
COCC(=O)N1CCN(Cc2nc3ccccc3[nH]2)CC1	-2	-12
CCN(CC)C(=O)CC(c1ccc(OC)cc1)c1c(OC)cc(OC)c2c(-c3ccccc3)cc(=O)oc12 (stereo not drawn)	9	88*
COc1ccc(OC(C)C(=O)Nc2cc(OC)c(Cl)cc2OC)cc1 (stereo not drawn)	-1	-5
COc1cccc(N2CC(C(=O)Nc3c(C(N)=O)oc4ccccc34)CC2=O)c1 (stereo not drawn)	-3	59*
O=C(c1ccc(Cl)cc1)N1CCN(c2ccc(Cl)cc2[N+](=O)[O-])CC1	-2	40
CCn1ccc(C(=O)N2CCCC2c2nc(-c3cccc(C(F)(F)F)c3)no2)n1 (stereo not drawn)	7	88*
CCOc1cc(/C=C/c2ccc3cccc(O)c3n2)ccc1O	-7	48
CNC(=O)Cc1csc(NC(=O)Cn2c(-c3cnccn3)nc3ccccc32)n1	-2	-1
Cc1ccc2nc(-c3cc(N=Cc4cccc([N+](=O)[O-])c4O)ccc3O)[nH]c2c1	0	59*
Cc1ccc(N=Cc2cc3c(cc2[N+](=O)[O-])OCO3)cc1Br	-9	69*
Cc1cc(Cl)cc2sc(N(CCCn3ccnc3)C(=O)c3cccs3)nc12	-7	82*
COc1ccc(C2Oc3ccccc3C3CC(c4cccs4)=NN32)cc1O (stereo not drawn)	10	52*
Cc1ccc(C2=NN(C(=O)CN(C)C(=O)NC(C)C)C(c3ccccc3)C2)cc1C (stereo not drawn)	0	52*
SMILES	Pf apPOL inh	mHTT CaM bind
COc1cccc(-c2nc(C3CCN(C(=O)Cc4c[nH]c5ccccc45)CC3)no2)c1	-3	65*
O=C(Nc1ccccc1)C1CCN(c2ncc(-c3ccccc3)cn2)CC1	0	-14
O=C(c1ccc2c(c1)OCO2)N1CCOC(c2ccc(C(F)(F)F)cc2)C1 (stereo not drawn)	-10	-7
O=C1CC(c2ccc3c(c2)OCO3)Sc2nc(-c3ccccc3)nn21 (stereo not drawn)	-8	1
CCOC(=O)c1c(NC(=O)C2CC(=O)OC23CCCCC3)sc2c1CC(C)(C)OC2 (stereo not drawn)	-13	7
O=C(c1ccc(F)cc1)N1CCCC2(CC(c3ccc(Cl)cc3)=CO2)C1 (stereo not drawn)	-4	-5
O=C(NCc1cccnc1)c1cccc(CN2C(=O)CSc3ccccc32)c1	3	92*
O=C(NC(Nc1ccc([N+](=O)[O-])cc1)C(Cl)(Cl)Cl)c1cccs1 (stereo not drawn)	0	34
COc1ccccc1C1CC(c2ccc(C)cc2)=NN1C(=O)CN1CCCCC1 (stereo not drawn)	-5	40
Cc1cc(=O)n2[nH]cc(C(=O)NCc3ccccc3)c2n1	-11	5
Cn1nc(C(=O)NCc2ccccc2)c2c1CCN(C(=O)Cc1ccc(F)cc1)C2	-6	78*
O=C(NCC(O)c1ccoc1)C(=O)NC1CCCC1 (stereo not drawn)	-3	-2
COc1cccc(C=Nc2ccc3nc(SCC(=O)N4CCOCC4)sc3c2)c1O	-2	6
O=C(NCc1ccccc1)N1CCCC2(C1)Nc1ccccc1NC2=NC1CCCC1 (stereo not drawn)	-6	100*
Cc1c(-c2ccc(/C=C3\SC(=N)NC3=O)o2)ccc([N+](=O)[O-])c1C	2	41
Cc1ccc(CC(=O)Nc2nnc(C3CC(=O)N(c4ccccc4)C3)o2)cc1 (stereo not drawn)	-8	0
Cc1c(C(=O)N2CCOCC2)oc2ccc(S(=O)(=O)N3CCCCC3)cc12	-15	1
CC(C)CC(=O)NC1CCN(c2ccccc2C(=O)N2CCC(C)CC2)CC1	-17	16
O=C(NCC1(O)CCc2ccccc21)c1cc2ccccc2oc1=O (stereo not drawn)	-7	3
COc1cccc2c1OC1(C)CC2NC(=O)N1c1cccc(C(=O)NCCc2ccc(C)cc2)c1 (stereo not drawn)	-6	12
N#COc1ccc(Nc2ccc(OC#N)cc2)cc1	5	95*
Cc1cccc2nnc(N3CCCC(C(=O)Nc4cccc(F)c4)C3)n12 (stereo not drawn)	-1	8
Cc1ccc(C2=NN(C(=O)CCC(=O)O)C(c3ccc(Br)cc3)C2)cc1 (stereo not drawn)	72*	11
CC(=O)N(C)CC(=O)N1N=C(c2cccn2C)CC1c1ccc(Cl)cc1 (stereo not drawn)	0	65*
N=C1S/C(=C\c2ccc(-c3cccc(F)c3)o2)C(=O)N1c1nccs1	-9	62*
SMILES	Pf apPOL inh	mHTT CaM bind
Cc1nn(C(=O)COc2ccc(F)cc2)c(C)c1Sc1ccccc1[N+](=O)[O-]	-4	-2
COc1ccc(-c2nc3ccc(C)cn3c2NC(C)(C)C)cc1OC	1	44
CCCNC(=O)c1cnn2c(C)c(Cc3ccc(F)cc3)c(C)nc12	-4	-1
COc1cc(NC(=O)COc2ccc(Br)cc2)c(OC)cc1Cl	1	-8
O=C(c1ccccc1)N1CCN(c2ccc([N+](=O)[O-])cc2Cl)CC1	-1	4
COc1ccc([C@H]2C[C@@H](O)[C@H](n3cc(COC(=O)c4ccccc4)nn3)CN2Cc2cccs2)cc1	9	-1
O=C1CSC(c2ccc(Br)cc2)N1c1ccc(O)cc1 (stereo not drawn)	-4	-1
Cc1ccc(-c2nn(C)c(=O)c3ccccc23)cc1S(=O)(=O)NCCCO	95*	0
O=C(C1CCCCC1)N1CCC(CCOc2cccnc2)CC1	0	2
N#CC1=C(N)Oc2c(C=Nc3ccccc3)ccc(O)c2C1c1ccc([N+](=O)[O-])cc1 (stereo not drawn)	3	35
COc1ccccc1C1C(C#N)=C(N)SC(N)=C1C#N	-5	8
